ERb coact inh – inhibitors of ERβ-SRC1 coactivator interaction, primary screen, biochemical, TR-FRET, ERβ LBD, SRC-1 peptide. 86,000 tested, 1.3% active. TR-FRET ER-beta LBD / SRC1-Cy5 peptide binding; receptor agonist-loaded with 1 µM estradiol. Estrogen receptor beta (Homo sapiens), Q92731. inhibition, % at 25.6 µM;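 active = compounds whose percent inhibition of the receptor-coactivator binding signal exceeds about 50% in the single-dose screen, limit read from the data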
Smad3 FoxH1 inh – Smad3/FoxH1 peptide binding inhibitors, primary screen, biochemical, TR-FRET; AID 630, 2007; TR-FRET Smad3/Dy647-FoxH1 peptide binding, europium anti-His; 88,000 tested, 0.29% active; inhibition, % at 25 µM;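 active = compounds that reduce the energy-transfer binding signal between the protein and its labelled peptide by more than half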
Target sequence (P84022 whole entry, looked up): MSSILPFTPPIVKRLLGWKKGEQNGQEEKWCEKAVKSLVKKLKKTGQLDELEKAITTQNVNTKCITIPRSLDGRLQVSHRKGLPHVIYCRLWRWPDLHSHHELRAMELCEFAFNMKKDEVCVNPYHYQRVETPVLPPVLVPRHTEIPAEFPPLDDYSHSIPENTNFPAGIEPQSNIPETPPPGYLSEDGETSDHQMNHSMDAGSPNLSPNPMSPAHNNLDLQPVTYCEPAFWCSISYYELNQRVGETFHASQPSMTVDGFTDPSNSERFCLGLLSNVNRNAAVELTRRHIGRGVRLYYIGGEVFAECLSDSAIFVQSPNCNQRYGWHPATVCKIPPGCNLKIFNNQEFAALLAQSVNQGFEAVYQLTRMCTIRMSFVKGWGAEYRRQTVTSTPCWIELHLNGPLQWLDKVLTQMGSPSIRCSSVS
ERa SRC1 inh – ERα–SRC-1 coactivator interaction inhibitors, primary screen, biochemical, TR-FRET, ERα LBD, estradiol-bound | Estrogen receptor (Homo sapiens), P03372 | 86,000 tested, 1.7% active | TR-FRET ER-alpha LBD / SRC-1 peptide | inhibition, % at 25.6 µM; in the data active = inhibition above about 50%
ERa SRC1 pot – enhancers of ERα–SRC-1 coactivator binding, primary screen, biochemical, TR-FRET, ERα LBD, low estradiol; TR-FRET ERalpha-LBD/SRC-Cy5 coactivator binding, 2 h; 100 = basal binding, no effect; coactivator binding (% of control), % at 25.6 µM; 86,000 tested, 1.3% active; AID 639, 2007; in the data active = activity above about 200%;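 note: binding measured in presence of low estradiol as agonist stimulus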
Hits are given with their value; . = inactive; / = not tested or not shown; + = active, no number; [ ] = remark or other dose. The list is not random: actives were taken first. Their share in the collection is about 3.7%.

SMILES | ERb coact inh | Smad3 FoxH1 inh | ERa SRC1 inh | ERa SRC1 pot
Cc1ccc(-c2cc(C(=O)Nc3ccccc3C)c3ccccc3n2)o1 | 56.2[fluorescence artefact?] | . | 78.0[fluorescence artefact?] | .
Fc1ccc(CNc2nc3ccccc3n3cnnc23)cc1 | . | . | 83.8 | 305.8[fluorescence artefact?]
Cc1ncc(COP(=O)(O)O)c(C)c1O | / | . | / | /
COCCCNc1nc2c([nH]1)c(=O)[nH]c(=O)n2C | 52.2 | . | . | .
COc1ccc(C(c2nnnn2CCc2ccccc2)N2CCN(C3CCCC3)CC2)cc1OC (stereo unspecified) | 93.2[fluorescence artefact?] | . | . | .
COc1ccc2c(C)cc(SCC(=O)c3ccc4c(c3)OCO4)nc2c1 | . | . | . | 300.3[fluorescence artefact?]
O=C(CSc1nc2c([nH]c3ccccc32)c(=O)n1-c1ccccc1)N1CCOCC1 | . | . | . | .
CCOc1ccccc1-n1nnnc1SCC(=O)NC(=O)NCc1ccco1 | 62 | . | 77[fluorescence artefact?] | .
CCCn1c(SCC(=O)NC(=O)NCc2ccco2)n[nH]c1=O | 63[fluorescence artefact?] | . | 74[fluorescence artefact?] | .
Cc1cc(NC(=O)CSc2nc3c(sc4ccccc43)c(=O)n2CCc2ccccc2)n[nH]1 | . | . | 50[fluorescence artefact?] | .
CC1(C)[C@@H]2CC[C@@](C)(C2)[C@@H]1OC(=O)c1ccccc1C(=O)O | / | . | / | /
O=C(CSc1nc2ccc([N+](=O)[O-])cc2s1)c1ccc2ccccc2c1 | / | . | / | /
Cc1c(S(=O)(=O)N2CCOCC2)c(=O)n(C)c(=O)n1C | . | . | . | .
COc1ccc(C(C)=O)cc1COC(=O)c1ccc(OCc2c(C)noc2C)cc1 | . | . | 55[fluorescence artefact?] | 277
O=C(COC(=O)C1CCN(S(=O)(=O)c2cc([N+](=O)[O-])ccc2Cl)CC1)Nc1ncc(Cl)cc1Cl | 80[fluorescence artefact?] | . | 78[fluorescence artefact?] | .
O=C(Nc1ccc([N+](=O)[O-])cc1)/C(=C/c1cccc([N+](=O)[O-])c1)NC(=O)C1CCCCC1 | . | . | . | .
COc1ccc(-c2oc(NC(=O)CCl)c(C#N)c2-c2ccc(OC)cc2)cc1 | 55[fluorescence artefact?] | . | . | .
CCOc1nc(C)ccc1-c1noc(-c2ccncc2)n1 | . | . | . | 232.7[fluorescence artefact?]
Cc1c(C(=O)N2CCN(c3ccccn3)CC2)sc2ncnc(N3CCN(c4ccccc4)CC3)c12 | . | . | . | 207.1[fluorescence artefact?]
CCOc1ccc(-c2nc(N)nc(C)c2-c2ccc(OC)c(OC)c2)c(O)c1 | . | . | . | .
CCCCCNc1nc(-c2ccccc2)cs1 | . | . | . | .
COc1cccc(NC(=O)Cc2nnc(SCC(=O)c3ccccc3)n2C)c1 | . | . | . | .
CN1CCN(Cc2nc3cccc4c3c([n+]2[O-])-c2ccccc2-4)CC1 | / | . | / | /
Cc1oc(C(C)(C)C)cc1C(=O)Nc1cccc(C(=O)O)c1 | . | . | . | .
COc1ccc(-c2noc(-c3ccc(Br)o3)n2)cc1OC | . | . | . | 387[fluorescence artefact?]
SMILES | ERb coact inh | Smad3 FoxH1 inh | ERa SRC1 inh | ERa SRC1 pot
NC1=N[C@@H](c2ccc(Cl)cc2)N(c2ccc(S(=O)(=O)Nc3ncccn3)cc2)C(N)=N1 | / | 52.0 | / | /
CCOC(=O)Cn1cnc2sc3c(c2c1=O)CCC3 | 70.0 | . | 63.5[fluorescence artefact?] | .
O=C(NCc1ccco1)c1cc2c(s1)CSC2 | 64.9 | . | 71.2 | .
COCCCNC(=O)CC(NS(=O)(=O)c1ccc(Cl)cc1)c1ccc(OC)cc1 (stereo unspecified) | . | . | . | .
CCOc1ccc(N2C(=O)CN=C2Nc2ccccc2F)cc1 | . | . | . | .
Cc1cc2oc(=O)cc(COC(=O)c3n[nH]c4ccccc34)c2cc1C | . | . | . | 338
CSc1ccccc1NC(=O)c1noc2c1CCC2 | 86.3 | . | 91.7[fluorescence artefact?] | .
O=C(CSc1nc2c(c(=O)n1-c1ccc(Br)cc1)SCC2)Nc1nccs1 | . | . | 59 | .
CCN(CC(=O)N1CCc2ccccc2C1)S(=O)(=O)c1ccc2ccccc2c1 | . | . | . | .
Cc1cccc2cc(CN(CC3CCCO3)C(=O)c3ccco3)c(=O)[nH]c12 (stereo unspecified) | . | . | . | .
c1ccc2c(c1)nc(NCCN1CCOCC1)c1nncn12 | . | . | . | .
O=C(O)CCc1c2ccc(=O)c(O)c-2oc2c(O)c(O)ccc12 | / | . | / | /
Fc1ccccc1N1CC(c2ccccc2)C(c2cccs2)=N1 (stereo unspecified) | . | . | . | .
O=C(N/N=C/c1ccc2c(c1)CCC2)c1ccccc1O | / | . | / | /
COCC(=O)Nc1cc(C)c2c(=O)oc3ccccc3c2n1 | . | . | . | .
CCOC(=O)/C=C1\SCC(=O)N1Cc1nnc(-c2ccccc2Br)o1 | . | . | 59.3[fluorescence artefact?] | .
O=C1CC[C@H](NC(=O)c2ccccc2)C(=O)N1 | / | . | / | /
COc1ccc(CC(=O)Nc2ccc(-c3noc(COc4ccccc4C)n3)cc2)cc1 | . | . | . | .
O=C(CSC1=NCCN1)c1ccccc1 | / | . | / | /
c1ccc2c(c1)nc(Nc1ccc3c(c1)OCO3)c1nnnn12 | . | . | 56.5[fluorescence artefact?] | .
NC(=O)c1c(NC(=O)c2cc3ccccc3o2)sc2c1CCC2 | 53 | . | 62 | .
CC(C)(Oc1ccc(-c2ccco2)cc1)C(=O)O | . | . | . | .
O=C(COC(=O)CCS(=O)(=O)c1ccc(Cl)cc1)Nc1ncc(Cl)cc1Cl | . | . | . | .
CCOC(=O)c1c2c(n(C)c1C)C(=O)C(=O)c1ccc(Br)cc1-2 | . | 68.3[fluorescence artefact?] | . | .
O=C(CSCc1ccc(F)cc1)NCc1ccco1 | . | . | . | .
SMILES | ERb coact inh | Smad3 FoxH1 inh | ERa SRC1 inh | ERa SRC1 pot
O=c1cc(CNC2CCCCC2)c2ccccc2[nH]1 | . | . | . | .
Cc1ccc(C(=O)CN2CCC(NC(=O)C3CCCCC3)CC2)cc1 | . | . | . | 604.7[fluorescence artefact?]
CC(C)c1ccc(-c2c(C#N)c(N)nc(SCC(=O)N3CCCCC3)c2C#N)cc1 | . | . | 50.1[fluorescence artefact?] | .
CCOC(=O)N1CCC(N2Cc3cccc(C(=O)NCc4ccc(OC)cc4)c3C2=O)CC1 | . | . | . | .
C=CCc1cccc(/C=N/c2ncccc2O)c1O | 58[fluorescence artefact?] | . | . | .
Nc1nc(-c2ccco2)c(-c2ccco2)s1 | 53.9 | . | . | .
Cc1ccc(-c2cc3nc(-c4ccccc4)cc(N4CCOCC4)n3n2)cc1 | . | . | . | .
COc1cc(S(=O)(=O)NCC2CCCO2)ccc1Br (stereo unspecified) | . | . | . | .
Cc1csc2ncc(C(=O)Nc3ccc4c(c3)OCCO4)c(=O)n12 | . | . | . | .
O=C(CSc1nc2sc3c(c2c(=O)n1Cc1ccco1)CCC3)N1CCc2ccccc21 | . | . | . | 344.0
Clc1ccc(Br)cc1-c1nc(-c2cccnc2)no1 | . | . | . | 207.1[fluorescence artefact?]
COc1ccc2nc(SCc3cccnc3)c(C#N)cc2c1 | . | . | . | 202.0[fluorescence artefact?]
COc1ccc(NCc2c(O)ccc3ccccc23)cc1 | / | . | / | /
